We go through 18 sequences from the OligoGym collection.
Further: reference of the scale not given here.

The first test deals with TMEM231. Kind of test: pooled miR-30 sensor sort-seq; sequence = guide strand. As to conditions: shRNA.
Take TTCTTCTCTAGTCGAAACGAGC: the sensor-assay potency score (higher = more potent) was -1.58.
The sequence TAGCATTAATCACAAATGGAGC had a sensor-assay potency score (higher = more potent) of -1.05.
In the case of TTCTGAAACACGAAGATCTTGA, the sensor-assay potency score (higher = more potent) was found to be 0.224.
In turn, TTACCATCTCCCAGAATCCTGG registered a sensor-assay potency score (higher = more potent) of -0.723.
With TTAAAATGTAACATGTCCGTCT, the sensor-assay potency score (higher = more potent) came to 0.405.
With AACACGAAGATCTTGATTCTTT, the sensor-assay potency score (higher = more potent) is -0.0929.

The target in a further test is TMEM42. The test is described as above. The settings on record: shRNA.
TGGATTAGGGTGAGTCCGCAGA showed a sensor-assay potency score (higher = more potent) of -1.31.
The same measure, in the same setting: with TACGCGGTCGCGGACACGGCGC the figure was -1.65; with TTGAAAAAGTCACTGTGACAGA, -0.719; with AATAAGGAACACTCCTCCCCAC, 0.0225.
Same read-out and setting: with AAACCCATGCTCACCTCGCTGC the figure was -0.311; with TAGAACACTGCTGCAGCTGCAC, -0.354.
Same read-out and setting: then TTGAATACGCCCCAAAAGCGGC, with -1.46; and TAAACCCATGCTCACCTCGCTG, with -1.26.
Regarding TAATACATAAGCATGACACAGA, the sensor-assay potency score (higher = more potent) was found to be 0.407.
Still for that read-out and setting: with TAGAGTTACATGACTGGCTTTT the figure was -0.949; with TAGCCCAGGAAGGCCGAGCTGA, -1.22.
In the case of TCCATACAGCACATAGCCCAGG, the sensor-assay potency score (higher = more potent) was -1.77.
